Assay outcomes deposited in PubChem by National Center for Advancing Translational Sciences (NCATS).
This is a sample that favours compounds with a hit; in the whole collection about 11% have one here.
JMJD2A Tudor inh = inhibitors of human JMJD2A Tudor domain | Potency, µM (highest dose often 114 µM), actives largely listed as inhibitors | AlphaScreen JMJD2A-Tudor / H3K4me3 peptide binding | hit rate 4.4% among 390,000; further: nearly all actives have a fitted effect of over 50% in size
HP1b binding inh = inhibitors of HP1-beta chromodomain binding to methylated histone tails | P83916 | AlphaScreen HP1-beta / biotin-H3K9me3 peptide binding | Potency, µM (doses to about 114 µM), usual class: inhibitors | hit rate 0.56% among 390,000 | AID 540317; further: nearly all actives have a fitted effect of over 70% in size
Target sequence (P83916 whole entry, looked up): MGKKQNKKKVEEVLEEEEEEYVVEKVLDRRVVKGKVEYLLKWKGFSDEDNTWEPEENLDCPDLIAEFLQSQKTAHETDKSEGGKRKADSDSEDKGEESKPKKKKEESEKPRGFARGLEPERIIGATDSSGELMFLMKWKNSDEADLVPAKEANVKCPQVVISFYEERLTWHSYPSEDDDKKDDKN
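Compound inhibition of the preformed complex between 50 nM HP1-beta and 50 nM biotinylated H3K9me3 peptide was read by AlphaScreen. Buffer was PBS pH 7.4 with 0.01% Tween-20. Incubations ran 30 min at room temperature, with 10 ug/mL donor/acceptor beads.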
BAZ2B block = BAZ2B (human) inhibition; Q9UIF8; AlphaScreen BAZ2B-H3K14Ac peptide displacement; Potency, µM (doses to about 114 µM), actives largely listed as inhibitors; hit rate 4.4% among 360,000; AID 504333; further: nearly all actives have a fitted effect of over 60% in size
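In this displacement format the biotinylated H3(5-23) peptide acetylated at Lys14 serves as ligand at 50 nM, with BAZ2B at 50 nM in PBS pH 7.4 containing 0.01% Tween-20. Donor and acceptor beads are 10 ug/mL final.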
G9a inh = G9a (human) methyltransferase inhibition | hit rate 8.8% among 350,000 | Potency, µM (top dose mostly 102 µM), usual class: inhibitors | AID 504332 | G9a H3K9 monomethylation, AlphaScreen, 2 h | Q96KQ7; further: nearly all actives have a fitted effect of over 75% in size
Target sequence (Q96KQ7 913-1193 limits assumed): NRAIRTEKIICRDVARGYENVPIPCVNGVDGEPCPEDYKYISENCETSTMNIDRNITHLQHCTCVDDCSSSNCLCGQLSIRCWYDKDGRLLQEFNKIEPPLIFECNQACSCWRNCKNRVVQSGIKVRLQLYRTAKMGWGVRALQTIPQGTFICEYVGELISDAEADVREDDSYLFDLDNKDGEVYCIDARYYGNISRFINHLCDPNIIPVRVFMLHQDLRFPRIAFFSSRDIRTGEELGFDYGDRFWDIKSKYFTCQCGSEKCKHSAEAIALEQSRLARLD
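Compounds were preincubated with 20 nM G9a for 15 min, after which biotinylated H3K9 peptide (500 nM) and SAM (20 uM) started a 2 h room-temperature reaction. Monomethylated product was quantified by antibody-based AlphaScreen chemiluminescence.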
L3MBTL1 block = L3MBTL1 (human) inhibition; Q9Y468; AlphaScreen L3MBTL1–H3K9me1 peptide binding; Potency, µM (titrated, usually from 57.1 µM), actives largely listed as inhibitors; hit rate 0.66% among 230,000; AID 485360; further: nearly all actives have a fitted effect of over 60% in size
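First, the protein-peptide complex forms for 30 min at room temperature (L3MBTL1 50 nM, biotinylated H3K9me1 peptide 75 nM). Next, compounds are pin-transferred and incubated 30 min. Finally, AlphaScreen beads are added and read after 30 min.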
Large screens that a line does not name were inactive. The call rests on the fitted dose curve; in most records, active means well fitted inhibition curve with a large enough effect; inconclusive means small, poorly fitted or top-dose-only effect; inactive means no such curve, though single readings can be large or run the other way.

O=C(NCc1ccc(F)cc1)c1ccc(CS(=O)(=O)c2ccc(Cl)cc2)o1	none (no result: L3MBTL1 block)
COc1cccc(CN2CCNC(=O)C2CC(=O)NCCn2nc(C)cc2C)c1OC (stereo unspecified)	G9a inh inconclusive
N/C(=N\OS(=O)(=O)c1ccc2ccccc2c1)c1ccccn1	JMJD2A Tudor inh 5µM, BAZ2B block 20µM, G9a inh 5µM
O=C(Nc1cccc(C(F)(F)F)c1)N1CCC(CN2CCCCCC2)CC1	G9a inh inconclusive (no result: L3MBTL1 block)
Cn1cccc1Cc1nnc(SCC(=O)NCc2ccccc2)n1-c1ccc(F)cc1	BAZ2B block inconclusive, G9a inh 50µM (no result: L3MBTL1 block)
COc1ccc(N(CC(=O)N2CCN(c3ccc(F)cc3)CC2)S(=O)(=O)c2c(C)noc2C)cc1	none (no result: L3MBTL1 block)
S=C1NCCc2ccccc2C1c1ccccc1 (stereo unspecified)	HP1b binding inh inconclusive, BAZ2B block 45µM, G9a inh inconclusive
CN(Cc1ccccc1)S(=O)(=O)c1ccc(-c2cnc(C3CC3)o2)cc1	none (no result: L3MBTL1 block)
COc1cccc(C(=O)N2CCN(C(=O)Cc3ccccc3)CC2)c1	none
CCOc1ccccc1NC(=O)CSc1nc2ccccc2c2nc(CCn3cncc3C)nn12	BAZ2B block 56µM, G9a inh inconclusive (no result: L3MBTL1 block)
COc1cc(/C=C(/C#N)c2nc(-c3cc4ccccc4oc3=O)cs2)cc([N+](=O)[O-])c1O	BAZ2B block inconclusive, G9a inh 3.2µM (no result: JMJD2A Tudor inh, HP1b binding inh)
Oc1ccc(CN2CCC(Cc3ccccc3)CC2)c2cccnc12	JMJD2A Tudor inh 25µM, BAZ2B block 20µM, G9a inh 35µM (no result: L3MBTL1 block)
O=C1c2cccnc2C(=O)N1CNc1ccc(Cl)cc1	BAZ2B block 56µM, G9a inh inconclusive
CN(C1=C(N2CCCCC2)C(=O)c2ccccc2C1=O)c1ccccc1	JMJD2A Tudor inh 4µM, HP1b binding inh inconclusive, BAZ2B block 2.8µM, G9a inh 3.5µM (no result: L3MBTL1 block)
CCOC(=O)c1c(/N=C/c2cccc([N+](=O)[O-])c2O)sc(C)c1C	JMJD2A Tudor inh 50µM, HP1b binding inh 45µM, BAZ2B block 45µM, G9a inh 7.1µM
O=C(CN1C(=O)CC(c2ccccc2)=Nc2ccccc21)Nc1ccc(Br)cc1	none (no result: L3MBTL1 block)
COc1ccc(OC)c(S(=O)(=O)N2CCN(c3ccc(F)cc3)CC2)c1	none
CCN(CC)CCNC(=O)/C(=N\O)c1ccccn1	JMJD2A Tudor inh inconclusive, BAZ2B block inconclusive
O=C(O)c1cc(O)c2c(c1)[C@@H]([C@H]1c3cc(C(=O)O)cc(O)c3C(=O)c3c(O[C@@H]4O[C@H](CO)[C@@H](O)[C@H](O)[C@H]4O)cccc31)c1cccc(O[C@@H]3O[C@H](CO)[C@@H](O)[C@H](O)[C@H]3O)c1C2=O	JMJD2A Tudor inh 0.89µM, HP1b binding inh 1.3µM, L3MBTL1 block 0.11µM (no result: BAZ2B block, G9a inh)
Cc1ccc(NS(=O)(=O)c2cccc(C(=O)O)c2)cc1C	none (no result: HP1b binding inh, BAZ2B block, G9a inh, L3MBTL1 block)
CCN1CCN(Cc2oc(CO)cc(=O)c2O)CC1	JMJD2A Tudor inh 13µM, BAZ2B block 50µM, G9a inh 1.8µM (no result: L3MBTL1 block)
Cc1ccc(-c2n[nH]c(=S)n2C)cc1	JMJD2A Tudor inh 3.16µM, HP1b binding inh inconclusive, G9a inh 10µM
NS(=O)(=O)c1ccc(NN=C2CCCCC2)c([N+](=O)[O-])c1	JMJD2A Tudor inh inconclusive, BAZ2B block inconclusive
Cc1ccc(-n2c(-c3cc(C)n(C)n3)n[nH]c2=S)cc1	JMJD2A Tudor inh 7.08µM, G9a inh 7.94µM
COc1cc(/C=N/NC(=O)c2nnn(-c3nonc3N)c2C(C)C)ccc1O	none (no result: L3MBTL1 block)
Cc1ccc(C2CC(=O)NC(SCc3ccccc3)=C2C#N)cc1 (stereo unspecified)	JMJD2A Tudor inh 89µM
COc1ccc(OC)c(CNc2ncnc3onc(-c4ccc(Cl)cc4)c23)c1	none (no result: L3MBTL1 block)
CN(Cc1nccn1C)C(=O)CC1C(=O)NCCN1Cc1ccccc1C(F)(F)F (stereo unspecified)	G9a inh 50µM
COc1ccc(C2CC(C)(c3ccc(OC)cc3)Nc3ccccc3N2)cc1 (stereo unspecified)	JMJD2A Tudor inh inconclusive, HP1b binding inh inconclusive, BAZ2B block 22.4µM (no result: G9a inh)
CCOC(=O)c1c(C)[nH]c(C(=O)OCc2ccccc2)c1C	none (no result: L3MBTL1 block)
O=C1/C(=C/c2ccncc2)SC(=S)N1Cc1ccccc1	JMJD2A Tudor inh 25µM, HP1b binding inh 45µM, BAZ2B block 11µM (no result: G9a inh)
CC(=O)Cc1nsc(NC(=O)C2Cc3ccccc3C(=O)O2)n1 (stereo unspecified)	G9a inh 56µM (no result: L3MBTL1 block)
CC(=O)c1ccc(NC(=O)c2ccccc2Sc2ncnc3sc(C)c(C)c23)cc1	G9a inh 31.6µM
Cc1cccc(Oc2ccc(NC(=O)c3ccccc3C(=O)O)cc2)c1	none (no result: G9a inh, L3MBTL1 block)
CC(=O)c1c(C)[nH]c(C(=O)OCc2ccc(Br)cc2)c1C	none (no result: L3MBTL1 block)
